Experimental data: PubChem BioAssay (NCI)
“And” between values parts separate entries of the source, which are not always exact repeats. Equal entries are not always repeated. About 83,000 compounds went through this panel and 20% of them were active in at least one assay; those are over-represented in the sample as a whole.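 Results are percent growth after 48 hours of single-concentration exposure. 100 means growth as in untreated cells, lower positive values show inhibition; negative values down to -100 show cell death.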 Values without a mark were called inactive. The source made the active and inactive calls. Rule for the calls: active = growth percent below 10; inactive = the rest.

test system: MDA-MB-468 breast; test: NCI-60 one-dose screen, 48 h (100 = growth as untreated, 0 = no growth, -100 = all killed); settings: 10 µM unless noted

SMILES	growth
CC(C)(C)c1nn(-c2ccccc2)c2c1CC1(CN2Cc2ccc(Cl)cc2)C(=O)c2ccccc2C1=O	88.1%
C=CCOC(=O)C(=O)OCC=C	104%
CN1CCN(Cc2ccc(NC(=O)c3cncc(C#Cc4cnc5ccc(OCC6(C)COC6)nn45)c3)cc2C(F)(F)F)CC1	-73.8% (active)
Cc1nc(NC(=O)COc2ccc(/C=C3\Cc4ccc(Cl)cc4C3=O)cc2)sc1C	112%
O=C(NNC(=O)c1ccc(NC(=O)c2ccccn2)cc1)Nc1ccc([N+](=O)[O-])cc1	94.2%
CCOC(=O)/C=C(/C)Sc1cc(O)c2ccccc2c1O	29.9%
O=C(NNc1ccccc1)OCc1ccccc1	108%
C#CCOc1cccc(-c2ncnc3cc(NC(=O)CCl)ccc23)c1	-57.3% (active)
CCOc1ccc2c(c1)CN(Cc1ccc(Cl)cc1)CO2	57.2%
O=C(Nc1ccc(Cl)c(Cl)c1)NC(CO)(CO)CO	95.9%
COc1ccc2c(c1)c(CC(=O)[Se]CCC#N)c(C)n2C(=O)c1ccc(Cl)cc1	-36% (active)
COc1ccc2[nH]c(O)c(N=NC(=O)c3oc4ccccc4c3C)c2c1	19.9%
CCCn1cnc2c1c(=O)n(CCCCC(C)=O)c(=O)n2C	107%
Cc1ccc(NC(=O)N[C@@H](Cc2cc(F)cc(F)c2)C(=O)NC2C(=O)N3C[C@H](O)C[C@H]3C(=O)N3CCCC[C@H]3C(=O)N[C@@H](CO)C(=O)N3C[C@H](C)C[C@H]3C(=O)O[C@H]2C)c(F)c1 (stereo not given in full)	-2.72% (active)
CCCC(C)OCC(=O)O (stereo not given)	92.1%
Nc1nc(-c2ccccc2Br)nn1-c1nc2ccccc2s1	103%
O=C1Nc2ccc(Cl)cc2/C1=N/c1nc(-c2ccc(F)cc2)cs1	27.6%
COc1cc(N2C(=O)[C@H](Cl)C2c2ccc(SC)cc2)cc(OC)c1OC (stereo not given in full)	-9.26% (active)
COc1ccc(/C=C/C(=O)c2ccc(NC(=O)CSc3nnc(-c4cc(-c5ccccc5)nc5ccccc45)n3-c3ccccc3)cc2)cc1	97.2%
COC(=O)/C=C1/SC(=Nc2ccc(C)cc2)N(CCc2c[nH]c3ccc(O)cc23)C1=O	48%

SMILES	growth
O=CN1N=C(c2cccc(Nc3ccnc4cc(Cl)ccc34)c2)CC1c1ccc(Cl)cc1 (stereo not given)	-4.05% (active)
COc1ccccc1/C=C1\COc2ccc(O)cc2C1=O	68.7%
NC(=S)N/N=C\c1nccc2c(C(F)(F)F)cccc12	-64.8% (active)
CCCCOc1nc2ccccc2cc1/C=C/c1cc(/C=C/c2cc3ccccc3nc2OCCCC)n(-c2ccccc2)n1	104%
Brc1cc(-c2cc(-c3ccc4c(c3)OCCO4)[nH]n2)cs1	12%
Cc1cc(C)c(O)c(C(=O)CC(Br)C(=O)O)c1 (stereo not given)	74.9%
COc1ccc(NS(=O)(=O)c2ccc(-c3cnc(C4CC4)o3)cc2)cc1	12.5%
COC(=O)c1ccc(Cn2ccc(=O)[nH]c2=O)cc1	104%
Oc1ccc(CSc2nnc(-c3ccc(Br)cc3)n2-c2ccccc2)c2cccnc12	36.1%
COc1ccc(C2=C(CN)C(O)NC(=NCC(=O)c3ccc4ccccc4c3)N2)cc1 (stereo not given)	118%
COc1cc(-c2ccc(-c3ccc(C(=N)N)s3)s2)cc(OC)c1OC	23.8%
Cc1c([C@H](C(Cl)Cl)[C@H](O)[C@H]2C[C@H](C)C(=O)O2)ccc2c1C(=O)[C@H]1[C@H]2C[C@@H](Br)[C@@]23O[C@@H](CO[C@H]2O)CC13C (stereo not given in full)	17.5%
O=C(Nc1ccc(Cl)cc1)Nc1ccccc1CNc1nc(Nc2ccc(OCCN3CCCC3)cc2)ncc1Cl	-57.4% (active)
COc1cc(C(=O)NN=C2c3ccccc3-c3ccccc32)cc(OC)c1OC	-3.4% (active)
CC(C(=O)O)n1cc(C#N)c(=O)[nH]c1=O (stereo not given)	103% and 107%
Cn1ccnc1C(=O)/C=C/c1ccc(C(=O)Nc2ccc(S(F)(F)(F)(F)F)cc2)cc1	14.5%
Cn1c2c(c3ccc(-c4ccn[nH]4)cc3c1=O)C(=O)c1ccccc1-2	46.2%
NNc1nc(-c2cccnc2)nc2c1sc(=S)n2-c1ccccc1	115%
CN1CCN(CCC=C2c3ccccc3Sc3ccc(S(=O)(=O)N(C)C)cc32)CC1	21.1%
CCNCCNc1cc(C2CCCCC2)c(C#N)c2nc3ccccc3n12	-45.3% (active)
